In experiment [1] the target is Tyrosine-protein kinase receptor UFO (Homo sapiens) (UniProt P30530). The following applies: at 1 µM.
Experiment [2] concerns the target Tyrosine-protein kinase Blk (Homo sapiens) (UniProt P51451). The following applies: at 0.1 µM.
Experiment [3] shares this target. The note with it: at 1 µM.
Experiment [4] has as its target T1, Cytoplasmic tyrosine-protein kinase BMX (Homo sapiens) (UniProt P51813).
T1 sequence (whole entry): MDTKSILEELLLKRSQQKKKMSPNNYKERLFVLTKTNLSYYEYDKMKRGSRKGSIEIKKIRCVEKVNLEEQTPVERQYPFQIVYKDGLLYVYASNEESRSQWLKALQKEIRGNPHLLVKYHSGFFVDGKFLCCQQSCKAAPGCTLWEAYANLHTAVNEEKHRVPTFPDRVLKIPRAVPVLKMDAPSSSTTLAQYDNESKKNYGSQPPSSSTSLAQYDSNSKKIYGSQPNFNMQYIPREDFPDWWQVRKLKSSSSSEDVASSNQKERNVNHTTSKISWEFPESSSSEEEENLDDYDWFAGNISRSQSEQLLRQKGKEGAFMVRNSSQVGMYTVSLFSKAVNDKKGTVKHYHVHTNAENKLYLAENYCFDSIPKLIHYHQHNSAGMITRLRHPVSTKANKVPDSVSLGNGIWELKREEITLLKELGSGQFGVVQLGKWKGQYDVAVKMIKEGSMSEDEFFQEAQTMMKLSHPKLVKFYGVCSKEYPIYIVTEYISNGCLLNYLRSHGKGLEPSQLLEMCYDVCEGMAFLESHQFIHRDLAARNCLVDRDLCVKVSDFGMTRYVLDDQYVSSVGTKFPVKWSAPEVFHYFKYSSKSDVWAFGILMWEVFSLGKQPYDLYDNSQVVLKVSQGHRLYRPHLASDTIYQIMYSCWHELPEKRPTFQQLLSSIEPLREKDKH
The note with it: at 0.1 µM.

Experiment [5] deals with T1, Cytoplasmic tyrosine-protein kinase BMX (Homo sapiens). The note with it: at 1 µM.
Experiment [6] deals with Protein-tyrosine kinase 6 (Homo sapiens) (UniProt Q13882). The note with it: at 0.1 µM.
For experiment [7] the target is unchanged. The following applies: at 1 µM.
Experiment [8] concerns the target Tyrosine-protein kinase BTK (Homo sapiens) (UniProt Q06187). The following applies: at 0.1 µM.
Experiment [9] shares this target. The following applies: at 1 µM.
Experiment [10] has as its target Tyrosine-protein kinase CSK (Homo sapiens) (UniProt P41240). The following applies: at 0.1 µM.
For experiment [11] the target is unchanged. The note with it: at 1 µM.
Experiment [12] has as its target T2, Discoidin domain-containing receptor 2 (Homo sapiens) (UniProt Q16832).
T2 sequence (whole entry): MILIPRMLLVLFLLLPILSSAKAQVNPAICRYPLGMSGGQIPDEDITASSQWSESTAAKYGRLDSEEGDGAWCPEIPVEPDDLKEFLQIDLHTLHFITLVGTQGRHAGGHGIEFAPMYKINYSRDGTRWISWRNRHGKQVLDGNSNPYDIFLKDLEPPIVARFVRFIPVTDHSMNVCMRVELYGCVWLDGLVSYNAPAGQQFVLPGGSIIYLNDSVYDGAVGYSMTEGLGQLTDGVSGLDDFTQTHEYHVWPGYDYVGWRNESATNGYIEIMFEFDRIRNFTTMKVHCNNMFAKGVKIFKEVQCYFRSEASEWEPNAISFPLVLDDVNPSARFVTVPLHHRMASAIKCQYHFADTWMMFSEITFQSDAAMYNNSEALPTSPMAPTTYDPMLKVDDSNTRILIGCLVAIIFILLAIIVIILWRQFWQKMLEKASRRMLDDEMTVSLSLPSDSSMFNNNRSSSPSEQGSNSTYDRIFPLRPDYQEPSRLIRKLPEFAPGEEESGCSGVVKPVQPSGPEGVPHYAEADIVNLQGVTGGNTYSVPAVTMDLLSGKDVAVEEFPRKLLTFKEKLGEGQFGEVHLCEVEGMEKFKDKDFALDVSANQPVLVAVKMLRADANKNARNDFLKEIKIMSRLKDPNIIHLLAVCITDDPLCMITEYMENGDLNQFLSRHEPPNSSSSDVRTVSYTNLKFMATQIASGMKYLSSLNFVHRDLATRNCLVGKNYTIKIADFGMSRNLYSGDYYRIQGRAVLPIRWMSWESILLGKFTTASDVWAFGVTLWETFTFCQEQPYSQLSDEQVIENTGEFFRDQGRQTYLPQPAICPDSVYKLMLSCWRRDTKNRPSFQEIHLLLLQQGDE
The note with it: at 0.1 µM.

Experiment [13] concerns the target T2, Discoidin domain-containing receptor 2 (Homo sapiens). The following applies: at 1 µM.
The target in experiment [14] is Epidermal growth factor receptor (Homo sapiens) (UniProt P00533). The note with it: at 0.1 µM.
Experiment [15] shares this target. The following applies: at 1 µM.
Experiment [16] deals with Epidermal growth factor receptor (Homo sapiens), P00533 [L858R]. The following applies: at 0.1 µM.
The test system is the same in experiment [17]. The note with it: at 1 µM.
Experiment [18] relates to Epidermal growth factor receptor (Homo sapiens), P00533 [L861Q]. The following applies: at 0.1 µM.
For experiment [19] the test system is unchanged. The note with it: at 1 µM.
Experiment [20] concerns Epidermal growth factor receptor (Homo sapiens), P00533 [T790M]. The following applies: at 0.1 µM.

Epidermal growth factor receptor (Homo sapiens), sequence (P00533 whole entry): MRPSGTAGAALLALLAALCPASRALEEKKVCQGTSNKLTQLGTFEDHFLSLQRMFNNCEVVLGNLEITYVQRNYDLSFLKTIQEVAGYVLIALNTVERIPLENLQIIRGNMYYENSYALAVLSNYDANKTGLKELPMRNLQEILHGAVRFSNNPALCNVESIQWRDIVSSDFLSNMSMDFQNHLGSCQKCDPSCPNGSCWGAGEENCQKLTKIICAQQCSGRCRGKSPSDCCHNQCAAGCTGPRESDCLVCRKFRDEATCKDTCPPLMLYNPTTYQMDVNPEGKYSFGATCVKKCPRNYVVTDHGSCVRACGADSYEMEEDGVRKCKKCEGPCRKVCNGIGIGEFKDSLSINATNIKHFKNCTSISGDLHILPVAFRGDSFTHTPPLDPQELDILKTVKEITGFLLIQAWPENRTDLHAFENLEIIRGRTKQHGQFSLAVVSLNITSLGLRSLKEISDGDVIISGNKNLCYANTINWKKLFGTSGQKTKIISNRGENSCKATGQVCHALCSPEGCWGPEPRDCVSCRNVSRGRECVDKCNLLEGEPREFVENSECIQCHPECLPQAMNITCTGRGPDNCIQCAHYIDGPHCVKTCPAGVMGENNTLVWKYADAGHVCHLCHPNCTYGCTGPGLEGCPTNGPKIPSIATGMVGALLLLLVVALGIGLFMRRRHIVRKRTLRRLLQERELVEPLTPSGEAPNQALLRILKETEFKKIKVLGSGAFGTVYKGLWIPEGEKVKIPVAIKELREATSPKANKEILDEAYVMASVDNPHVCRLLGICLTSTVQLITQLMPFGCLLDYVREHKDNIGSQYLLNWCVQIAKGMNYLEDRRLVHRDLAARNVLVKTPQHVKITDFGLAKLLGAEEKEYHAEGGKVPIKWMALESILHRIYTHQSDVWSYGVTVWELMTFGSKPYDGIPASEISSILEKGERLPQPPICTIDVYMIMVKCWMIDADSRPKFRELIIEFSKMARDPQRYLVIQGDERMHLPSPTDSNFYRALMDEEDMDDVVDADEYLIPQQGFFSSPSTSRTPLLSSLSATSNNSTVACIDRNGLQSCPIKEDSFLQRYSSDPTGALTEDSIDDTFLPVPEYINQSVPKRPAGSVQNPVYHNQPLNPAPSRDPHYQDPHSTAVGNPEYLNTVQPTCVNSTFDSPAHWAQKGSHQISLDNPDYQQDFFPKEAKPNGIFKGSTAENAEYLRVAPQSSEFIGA
Epidermal growth factor receptor (Homo sapiens), P00533 [L858R], sequence (P00533 whole entry L858R): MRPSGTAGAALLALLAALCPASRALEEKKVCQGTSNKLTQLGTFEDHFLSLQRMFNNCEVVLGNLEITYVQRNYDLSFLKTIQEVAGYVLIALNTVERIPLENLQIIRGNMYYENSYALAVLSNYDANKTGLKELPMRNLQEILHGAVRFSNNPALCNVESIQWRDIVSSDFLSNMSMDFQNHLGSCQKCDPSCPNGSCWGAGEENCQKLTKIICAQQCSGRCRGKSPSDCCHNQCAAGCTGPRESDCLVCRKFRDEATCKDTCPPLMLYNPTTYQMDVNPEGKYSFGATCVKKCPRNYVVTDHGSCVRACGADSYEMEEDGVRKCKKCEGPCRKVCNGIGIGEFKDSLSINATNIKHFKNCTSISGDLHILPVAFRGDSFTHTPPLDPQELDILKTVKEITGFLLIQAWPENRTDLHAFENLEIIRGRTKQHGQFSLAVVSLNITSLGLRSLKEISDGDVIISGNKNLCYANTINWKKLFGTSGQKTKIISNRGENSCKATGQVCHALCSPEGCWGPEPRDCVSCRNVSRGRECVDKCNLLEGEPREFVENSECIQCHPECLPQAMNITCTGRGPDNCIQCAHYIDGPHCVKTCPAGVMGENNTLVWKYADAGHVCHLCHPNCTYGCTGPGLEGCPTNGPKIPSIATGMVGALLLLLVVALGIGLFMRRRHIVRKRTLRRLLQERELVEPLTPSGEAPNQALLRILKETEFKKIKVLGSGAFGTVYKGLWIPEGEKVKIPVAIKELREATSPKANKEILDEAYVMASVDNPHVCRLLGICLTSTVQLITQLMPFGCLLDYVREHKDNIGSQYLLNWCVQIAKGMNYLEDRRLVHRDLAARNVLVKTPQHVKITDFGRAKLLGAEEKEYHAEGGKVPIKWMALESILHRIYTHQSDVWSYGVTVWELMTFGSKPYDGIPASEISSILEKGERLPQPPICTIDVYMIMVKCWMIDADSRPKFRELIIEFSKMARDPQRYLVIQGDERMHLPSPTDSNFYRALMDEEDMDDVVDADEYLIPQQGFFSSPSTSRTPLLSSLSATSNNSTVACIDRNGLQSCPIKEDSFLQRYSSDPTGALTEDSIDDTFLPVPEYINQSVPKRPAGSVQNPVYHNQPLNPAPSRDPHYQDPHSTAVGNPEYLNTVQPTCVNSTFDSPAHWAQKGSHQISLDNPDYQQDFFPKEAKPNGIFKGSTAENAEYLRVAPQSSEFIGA
Epidermal growth factor receptor (Homo sapiens), P00533 [L861Q], sequence (P00533 whole entry L861Q): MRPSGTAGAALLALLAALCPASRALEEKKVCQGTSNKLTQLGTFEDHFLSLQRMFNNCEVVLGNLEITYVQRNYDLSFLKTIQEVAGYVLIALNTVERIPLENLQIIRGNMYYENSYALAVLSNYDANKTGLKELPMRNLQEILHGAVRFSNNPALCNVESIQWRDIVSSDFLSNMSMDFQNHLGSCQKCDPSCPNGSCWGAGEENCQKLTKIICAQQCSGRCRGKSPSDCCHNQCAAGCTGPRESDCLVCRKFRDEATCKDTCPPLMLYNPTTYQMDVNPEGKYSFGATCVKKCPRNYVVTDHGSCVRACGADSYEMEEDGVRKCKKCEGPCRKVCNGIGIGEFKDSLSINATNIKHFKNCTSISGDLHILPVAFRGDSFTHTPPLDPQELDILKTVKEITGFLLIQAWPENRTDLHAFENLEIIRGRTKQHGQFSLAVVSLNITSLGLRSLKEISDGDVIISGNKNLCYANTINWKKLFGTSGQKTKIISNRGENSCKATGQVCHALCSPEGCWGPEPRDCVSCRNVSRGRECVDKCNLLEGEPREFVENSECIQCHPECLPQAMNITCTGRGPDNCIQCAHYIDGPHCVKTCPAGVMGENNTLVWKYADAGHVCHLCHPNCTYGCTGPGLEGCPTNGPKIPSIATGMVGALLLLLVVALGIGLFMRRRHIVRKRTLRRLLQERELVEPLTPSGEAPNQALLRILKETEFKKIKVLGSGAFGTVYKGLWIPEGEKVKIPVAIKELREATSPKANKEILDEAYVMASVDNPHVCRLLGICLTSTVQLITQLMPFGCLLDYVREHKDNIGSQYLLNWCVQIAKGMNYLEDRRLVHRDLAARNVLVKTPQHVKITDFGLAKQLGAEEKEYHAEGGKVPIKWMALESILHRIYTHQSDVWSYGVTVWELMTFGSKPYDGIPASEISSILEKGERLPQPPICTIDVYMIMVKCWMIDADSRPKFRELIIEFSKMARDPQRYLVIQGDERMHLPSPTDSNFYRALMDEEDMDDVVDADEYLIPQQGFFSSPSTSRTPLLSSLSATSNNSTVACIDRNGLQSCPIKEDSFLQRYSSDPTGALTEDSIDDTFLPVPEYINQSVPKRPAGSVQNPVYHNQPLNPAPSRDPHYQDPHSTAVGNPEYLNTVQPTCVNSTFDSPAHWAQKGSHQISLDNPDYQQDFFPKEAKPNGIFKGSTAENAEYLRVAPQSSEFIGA
Tyrosine-protein kinase BTK (Homo sapiens), sequence (Q06187 whole entry): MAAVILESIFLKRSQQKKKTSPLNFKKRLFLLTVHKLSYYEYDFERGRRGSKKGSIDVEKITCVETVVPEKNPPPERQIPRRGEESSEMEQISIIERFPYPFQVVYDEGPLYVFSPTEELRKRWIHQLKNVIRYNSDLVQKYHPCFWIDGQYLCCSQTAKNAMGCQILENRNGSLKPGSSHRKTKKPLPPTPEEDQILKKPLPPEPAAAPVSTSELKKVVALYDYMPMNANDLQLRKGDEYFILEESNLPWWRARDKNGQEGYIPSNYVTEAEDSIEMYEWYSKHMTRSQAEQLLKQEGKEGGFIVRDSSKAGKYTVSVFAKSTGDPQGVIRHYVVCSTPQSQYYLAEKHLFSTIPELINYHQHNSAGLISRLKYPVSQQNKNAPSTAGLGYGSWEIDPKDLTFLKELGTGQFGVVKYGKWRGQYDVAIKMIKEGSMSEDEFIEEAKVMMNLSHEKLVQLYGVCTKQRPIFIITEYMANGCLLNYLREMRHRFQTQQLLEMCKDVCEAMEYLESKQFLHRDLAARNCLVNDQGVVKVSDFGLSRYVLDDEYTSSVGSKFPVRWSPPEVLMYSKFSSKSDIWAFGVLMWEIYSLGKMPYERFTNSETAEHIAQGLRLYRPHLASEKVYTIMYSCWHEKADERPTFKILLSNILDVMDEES
Protein-tyrosine kinase 6 (Homo sapiens), sequence (Q13882 whole entry, looked up): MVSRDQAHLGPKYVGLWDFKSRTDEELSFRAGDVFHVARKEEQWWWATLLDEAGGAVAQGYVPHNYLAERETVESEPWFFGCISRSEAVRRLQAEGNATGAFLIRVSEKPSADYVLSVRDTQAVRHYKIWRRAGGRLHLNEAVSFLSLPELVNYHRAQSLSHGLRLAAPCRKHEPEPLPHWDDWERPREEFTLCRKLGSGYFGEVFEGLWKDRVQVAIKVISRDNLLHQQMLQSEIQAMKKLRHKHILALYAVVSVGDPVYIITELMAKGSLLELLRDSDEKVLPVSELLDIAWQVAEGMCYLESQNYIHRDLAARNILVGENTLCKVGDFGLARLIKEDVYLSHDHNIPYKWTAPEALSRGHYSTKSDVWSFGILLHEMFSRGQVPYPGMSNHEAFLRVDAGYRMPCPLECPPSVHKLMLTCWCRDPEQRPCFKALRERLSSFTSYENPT

`COC(=O)Nc1nc2ccc(Oc3ccc(NC(=O)Nc4cc(C(F)(F)F)ccc4F)cc3)cc2s1`: the inhibition in experiment [1] came out at 46.6%; in [2], 0.64%; in experiment [3], 3.2%; in [4], 0.05%; in experiment [5] it was 2.68%; in [6], 1.06%. For the same compound, the inhibition in [7] was 0.36%; in [8] it was -0.69%; in experiment [9] it was -0.85%; in experiment [10] it was 4.36%; in [11] it was 33.4%; in experiment [12], 62.7%. Also, the inhibition was 83.6% in experiment [13]; 1.66% in experiment [14]; 3.16% in experiment [15]; -2.69% in experiment [16]; 2.24% in experiment [17]; -1.23% in experiment [18]. Also, the inhibition is 1.41% in [19] and 0.17% in experiment [20].
With `CC1=C(C(=O)Nc2ccc3[nH]ncc3c2)C(c2ccc(F)cc2)N=C(c2ccc(C(F)(F)F)nc2)N1` (stereo not given), the inhibition in [1] was -0.71%; in [2], 2.98%; in experiment [3], 3.72%; in [4], -0.04%; in experiment [5], 3.01%; in [6], 2.13%. Moreover, the inhibition in experiment [7] worked out at 3.49%; in experiment [8] it was 0.06%; in experiment [9], 0.16%; in experiment [10], 1.42%; in experiment [11], 6.65%; in [12], 1.54%. The inhibition is 6.22% in experiment [13]; 3.43% in [14]; 7.73% in experiment [15]; 4.85% in [16]; 6.69% in experiment [17]; 2.32% in experiment [18]. Moreover, the inhibition in [19] stood at 2.72%; in [20] it was 0.14%.
As to `O=C(O[C@H]1CN[C@H](C#Cc2cc3ncnc(Nc4ccc(OCc5cccc(F)c5)c(Cl)c4)c3s2)C1)N1CCOCC1`, the inhibition in experiment [1] is -9.27%; in experiment [2], 3.99%; in [3], 1.91%; in [4], -1.21%; in [5] it was 3.25%; in [6] it was 5.25%. Further, the inhibition in experiment [7] is 9.3%; in experiment [8], 0.42%; in [9] it was -0.33%; in experiment [10], 7.67%; in experiment [11], 7.44%; in experiment [12], 1%. Besides, the inhibition stood at 2.47% in [13]; 77.1% in [14]; 77.1% in experiment [15]; 40.9% in [16]; 87% in [17]; 42.8% in [18]. Moreover, the inhibition turned out to be 75.2% in experiment [19] and 5.1% in [20].
`COc1ccc2ncn(-c3cc(O[C@H](C)c4ccccc4C(F)(F)F)c(C(N)=O)s3)c2c1`: the inhibition is 1.8% in experiment [1]; -0.74% in experiment [2]; 2.3% in experiment [3]; -0.1% in [4]; 1.93% in experiment [5]; -0.2% in experiment [6]. Also, the inhibition in [7] is -0.61%; in experiment [8], -0.76%; in experiment [9] it was -0.74%; in [10], -1.23%; in [11], -2.18%; in experiment [12] it was -0.82%. Further, the inhibition in experiment [13] was -2.22%; in experiment [14] it was 0.37%; in experiment [15], 2.93%; in [16], -1.19%; in experiment [17], 1.03%; in experiment [18], -0.87%. The inhibition in [19] is 0.54%; in experiment [20], -1.45%.
With `N#Cc1cccc(Nc2ncc(-c3ccccc3)o2)c1`, the inhibition in experiment [1] is -1.77%; in experiment [2], 2.28%; in experiment [3], 5.45%; in [4] it was 5.35%; in [5], 3.56%; in experiment [6], 3.51%. In addition, the inhibition in experiment [7] is 3.45%; in [8], 1.01%; in experiment [9], -0.7%; in experiment [10], 2.15%; in experiment [11], 5.14%; in experiment [12], 2.3%. The inhibition in [13] was 2.59%; in [14], -0.19%; in experiment [15], 2.05%; in experiment [16], 2.09%; in [17] it was 2.9%; in experiment [18], 3.59%. The inhibition worked out at 2.98% in experiment [19] and 1.65% in experiment [20].
For `CS(=O)(=O)Nc1ccc(-c2cc(-c3ccccc3)cc(C(N)=O)c2N)cc1`, the inhibition in experiment [1] was -0.04%; in [2], 0%; in experiment [3], 4.17%; in [4], 1.21%; in experiment [5] it was 0.72%; in experiment [6], 0.76%. The inhibition in [7] was 3.55%; in experiment [8] it was -2.25%; in [9] it was -2.03%; in [10] it was 1.18%; in [11] it was 1.29%; in experiment [12], -0.17%. In addition, the inhibition in experiment [13] stood at 1.14%; in experiment [14], 11.5%; in experiment [15] it was 17.2%; in experiment [16], 1.51%; in [17], 1.89%; in experiment [18], 0.77%. Also, the figures for the inhibition in experiment [19] and in [20] were 5.17% and -0.83%, respectively.

For the origin of these results see ChEMBL document CHEMBL1961873, “Compounds: GSK PKIS; Assays: Nanosyn kinase panel” (2012).
